Compounds with a hit are over-represented: about 3.2% of the library has one in this group of screens.
PG9 Ab binder: PG9 antibody binding by small molecule; TR-FRET gp120-PG9 antibody binding; inhibition, % at 6.7 µM; 0.43% of 360,000 active; AID 624416; in the data active = inhibition above about 8.5%
MsrA inh: inhibitors of bovine MsrA; 0.75% of 360,000 active; inhibition, % at 15.5 µM; purified bovine MsrA, absorbance read-out; in the data active = inhibition above about 4.5%;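 note: 0% = vehicle wells with enzyme and 100% = reference inhibitor wells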
bovine MsrA act: activators of bovine methionine sulfoxide reductase A; purified bovine MsrA, absorbance read-out; activation, % at 10.6 µM; 0.3% of 360,000 active; AID 602163; in the data active = activation above about 7.5%;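 note: 0% = vehicle and 100% = reference activator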
rCAG binder-1: binds r(CAG) RNA repeats; r(CAG) RNA repeat, TO-PRO-1 dye displacement fluorescence; inhibition, % at 3 µM; 1.3% of 370,000 active; AID 651821;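 active = inhibition above the plate cutoff, the mean of all test compounds on that plate plus 3 SD, cut at about 35% in these data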;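 note: 0% = DMSO alone and 100% = 100 µM mitoxantrone as full dye displacement; higher means more dye released from RNA so lower well fluorescence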
HGIII-sPLA2 inh: Blocks human group III sPLA2 activity | Q9NZ20 | QFRET BODIPY PC-A2 liposome hydrolysis, fluorescence | inhibition, % at 12.2 µM | 0.56% of 370,000 active | AID 743126;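 active = inhibition above mean plus 3 SD of compounds lying within the high and low control bounds, cut at about 19% in these data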;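 note: 0% = median of test compound wells and 100% = no enzyme DMSO wells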
Target sequence (Q9NZ20 whole entry, looked up): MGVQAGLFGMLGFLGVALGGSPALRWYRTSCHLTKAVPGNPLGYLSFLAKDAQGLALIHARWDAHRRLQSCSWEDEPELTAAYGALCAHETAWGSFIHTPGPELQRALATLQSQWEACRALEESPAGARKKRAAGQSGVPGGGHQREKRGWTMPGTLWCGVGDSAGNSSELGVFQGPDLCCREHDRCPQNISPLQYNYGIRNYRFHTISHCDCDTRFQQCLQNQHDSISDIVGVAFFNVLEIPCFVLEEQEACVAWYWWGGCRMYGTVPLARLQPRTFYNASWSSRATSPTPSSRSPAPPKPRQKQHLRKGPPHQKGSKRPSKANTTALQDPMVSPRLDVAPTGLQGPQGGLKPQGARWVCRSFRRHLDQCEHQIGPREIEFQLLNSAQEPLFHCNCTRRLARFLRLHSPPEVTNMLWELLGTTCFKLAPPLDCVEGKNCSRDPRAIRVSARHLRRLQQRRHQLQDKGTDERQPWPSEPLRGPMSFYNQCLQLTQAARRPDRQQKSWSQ
rCAG binder conf: r(CAG) RNA repeat binding, confirmation; shares compounds with rCAG binder-1; TO-PRO-1 dye displacement fluorescence; inhibition, % at 3 µM; 70% of 4,300 active;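 active = inhibition above a per-plate cutoff, the mean inhibition of sample wells plus 3 SD, cut at about 35% in these data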;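 note: loss of TO-PRO-1 fluorescence as compound displaces dye from 1x1 AA loop RNA; 0% = DMSO only wells and 100% = 100 µM mitoxantrone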
dCAG dye counter: disrupts DNA CAG TO-PRO-1 complex, flagging rCAG hits. shares compounds with rCAG binder-1. d(CAG) DNA oligo TO-PRO-1 dye displacement, fluorescence. inhibition, % at 3 µM. 94% of 4,300 active;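 active = inhibition above its plate's cutoff, the mean test-well inhibition plus 3 SD, cut at about 4.8% in these data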;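 note: 0% = DNA dye mix with DMSO and 100% = 100 µM mitoxantrone; hits displace the dye from DNA and so lower well fluorescence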
DNA CAG DR: disrupts DNA CAG TO-PRO-1 complex in dose response; IC50, µM; shares compounds with rCAG binder-1; DNA CAG/GTC duplex TO-PRO-1 dye displacement fluorescence; 20% of 250 active; in the data active = IC50 below about 10 µM
dCAG TOPRO ctr: inhibits DNA CAG/GTC TO-PRO-1 complex, rCAG binder counter-screen | shares compounds with rCAG binder-1 | d(CAG) DNA duplex TO-PRO-1 dye displacement, fluorescence | IC50, µM | 80% of 30 active | AID 720649
rCAG binder-2: molecules binding r(CAG) RNA repeats, late stage dose response; shares compounds with rCAG binder-1; r(CAG) RNA TO-PRO-1 dye displacement, fluorescence; IC50, µM; 100% of 30 active; AID 720651
Numbers without * were called inactive; i = inactive; · = no result shown. Unless noted, the rule behind the calls is not given here.

SMILES	PG9 Ab binder	MsrA inh	bovine MsrA act	rCAG binder-1	HGIII-sPLA2 inh	rCAG binder conf	dCAG dye counter	others
CN(C)C1C(=O)C(C(N)=O)=C(O)C2(O)C(=O)C3=C(O)c4c(O)cccc4C(C)(O)C3C(O)C12 (centres undefined)	-3	2	-5	73*	3	23	9.1*
CC(C)c1ccc(C(c2c(O)c3ccccc3oc2=O)c2c(O)c3ccccc3oc2=O)cc1	-2	2	-5	94*	-43	95*	82*
O=C1NC(=O)N(Cc2ccco2)C(=O)/C1=C/C=C/c1ccco1	-1	1	-3	50*	2	32	14*
COc1cc(/C=C2\C(=O)NC(=O)N(c3ccccc3)C2=O)c([N+](=O)[O-])cc1OC	1	1	-3	3	-13	·	·
O=C1NC(=O)C(C2CCOC2=O)N1 (centres undefined)	-2	1	1	0	-5	·	·
Cn1cccc1/C=C1\C(=O)NC(=O)N(Cc2ccco2)C1=O	-1	0	-4	40*	-10	9	3
COc1ccc(OC)c(N2C(=O)NC(=O)/C(=C/c3ccc([N+](=O)[O-])s3)C2=O)c1	-3	1	-9	79*	-13	73*	38*
CN1C(=O)C(=Cc2ccc(Sc3ccccc3)o2)C(=O)N(C)C1=S	3	1	-2	54*	-2	58*	21*
Cc1nc2ccccc2c(=O)n1-c1c(Cl)cccc1Cl	-1	0	-1	1	3	·	·
CCN(C(=O)COC(=O)c1cn(C)c2ccccc12)c1ccc(F)cc1	-1	0	-4	-2	-18	·	·
COCCO[C@H]1CC[C@@]2(C)C(=CCC3C2CC[C@@]2(C)C3CC[C@]2(C)O)C1 (some centres undefined)	-1	1	1	-2	2	·	·
Cc1cc(OCC(=O)NC(Cc2ccc(Cl)cc2)C(=O)O)c2c3c(c(=O)oc2c1)CCC3 (centres undefined)	0	1	-1	54*	-14	54*	16*
COc1ccc(C2CC(c3c(O)n(CCc4ccccc4)c(=O)[nH]c3=O)=NN2)cc1OC (centres undefined)	-4	0	-2	42*	-20	25	8.0*
Cc1ccc(-n2c(=S)[nH]c3ccccc3c2=O)cc1F	-1	-1	-1	36*	-13	34	8.9*
COC(=O)C1=C(c2ccc(-c3ccccc3)c(F)c2)C[C@@H]2CC[C@H]1N2C(=O)N1CCCC1	-2	-2	-1	-4	-12	·	·
OCCOCCO	-1	0	-5	0	-1	·	·
COc1ccc(N2C(=O)/C(=C/c3ccc(C)o3)C(=O)NC2=S)cc1	-1	0	-2	24	-19	·	·
CC[C@@H](C(=O)[C@@H](C)[C@@H](O)[C@H](C)CCc1ccc(C)c(O)c1C(=O)O)[C@H]1O[C@](CC)([C@H]2CC[C@](O)(CC)[C@H](C)O2)C[C@@H]1C	-1	1	0	58*	-52	60*	12*	DNA CAG DR=>30
O=C1NC(=O)N(Cc2ccccc2)C(=O)/C1=C\C=C\c1ccco1	-4	1	-3	55*	-10	15	6.5*
CN(C)CC1CSCCC1(O)c1ccccc1 (centres undefined)	2	1	-1	-4	3	·	·
Cc1cc(OCC(=O)N[C@@H](Cc2ccccc2)C(=O)O)c2c3c(c(=O)oc2c1)CCC3	-2	3	-5	27	8	·	·
CN1C(=O)/C(=C/C=C/c2ccco2)C(=O)NC1=S	2	1	-12	35*	-7	23	7.8*
CCC1CN2CCc3cc(OC)c(OC)cc3C2CC1CC1NCCc2c1[nH]c1ccc(O)cc21 (centres undefined)	-1	1	2	5	14	·	·
C/C(CC(c1ccccc1)c1c(O)c2ccccc2oc1=O)=N\Nc1ccc([N+](=O)[O-])cc1[N+](=O)[O-] (centres undefined)	-3	2	-3	9	0	·	·
O=C(c1ccco1)N1Cc2ccccc2-n2nncc2C1	0	1	-2	5	17	·	·
SMILES	PG9 Ab binder	MsrA inh	bovine MsrA act	rCAG binder-1	HGIII-sPLA2 inh	rCAG binder conf	dCAG dye counter	others
Oc1cccc(/C=N/NP(=S)(c2ccccc2)c2ccccc2)c1	3	0	-8	6	-34	·	·
O=C1NC(=O)N(c2ccccc2)C(=O)/C1=C/C=C/c1ccco1	-3	-1	-3	12	-10	·	·
Cc1ccc(OCCn2cccc2/C=C2/C(=O)NC(=O)N(Cc3ccco3)C2=O)cc1	-2	0	-3	36*	-1	14	8.7*
CCOc1ccc(N2C(=O)/C(=C/c3ccc(C)o3)C(=O)NC2=S)cc1	0	1	-4	36*	-6	45*	17*
Cc1ccccc1N1CCN(C2CCCN(C(=O)COc3ccccc3)C2)CC1 (centres undefined)	0	1	-2	-10	-1	·	·
CN1CCN(c2ccc(/C=C3\C(=O)NC(=S)N(c4cccc(Br)c4)C3=O)o2)CC1	-4	0	-2	27	-12	·	·
c1ccc(CNC2CCCCCCC2)cc1 (tested in a mixture with another compound)	1	-2	-8	3	0	·	·
O=C(N/N=C/c1c(O)n(CCC2=CCCCC2)c(=O)[nH]c1=O)c1ccccc1	-1	3	-10	46*	-8	40*	11*
Cc1ccc(N2C(=O)NC(=O)/C(=C\C=C\c3ccco3)C2=O)cc1	-3	0	-1	28	-10	·	·
Cc1ccc(/C=C2\C(=O)NC(=S)N(c3cccc(F)c3)C2=O)o1	-2	2	-4	45*	-3	49*	20*
Cc1ccc(N2C(=O)NC(=O)/C(=C\C=C\c3ccco3)C2=O)cc1C	-3	0	-3	36*	-9	10	6.2*
Cc1c(C(c2ccc(F)cc2)c2c(O)c3ccccc3oc2=O)c(=O)n(-c2ccccc2)n1C (centres undefined)	0	0	-2	10	17	·	·
CN1C(=O)C(=Cc2ccc(Sc3ccccc3)o2)C(=O)N(C)C1=O	-2	-2	0	5	2	·	·
O=C(N/N=C/c1c(O)n(CCC2=CCCCC2)c(=S)[nH]c1=O)c1ccccc1	1	2	-8	70*	-2	73*	32*	DNA CAG DR=i;dCAG TOPRO ctr=2.2*;rCAG binder-2=0.99*

Assay outcomes deposited in PubChem BioAssay by The Scripps Research Institute Molecular Screening Center.
